Screening data (PubChem)
Only some compounds are listed: those with a hit (about 1% of all), similar ones and a draw of the others.
VCAM1 TNFa inh: reduces TNF alpha induced VCAM1 expression in HUVEC. HUVEC TNFa-induced VCAM-1 immunofluorescence, high-content imaging. inhibition, % at 2 µM. 95,000 compounds, 0.48% hits;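 active means inhibition above the batch mean plus 3 SD, with images confirmed as a hit by eye, cut at about 37% in these data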;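 further: 0% = TNF-stimulated DMSO wells and 100% = unstimulated control wells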
TNFa cytotox: HUVEC cytotoxicity counter-screen, TNF alpha stimulated; HUVEC TNFalpha-stimulated, Hoechst cell count, imaging; cell count reduction, % at 2 µM; 93,000 compounds, 0.17% hits;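 active means cell count reduction exceeding the screen mean by over 5 SD, scaled to untreated wells per plate, cut at about 78% in these data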;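 further: cells counted after 24 h of TNF alpha exposure following the 1 h pretreatment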
E-sel TNF inh: blocks E-selectin expression induced by TNF alpha. HUVEC TNFa-induced E-selectin immunofluorescence, high content. inhibition, % at 2 µM. 120,000 compounds, 0.71% hits. AID 1246;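 active means inhibition above the batch mean plus 3 SD, and confirmed as a hit on visual image review, cut at about 43% in these data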;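 further: 0% = TNF-stimulated DMSO wells and 100% = unstimulated control wells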
F-actin modifier: cytoskeleton assembly modification | inhibition, % at 2 µM | 91,000 compounds, 0.18% hits | HUVEC TNFa F-actin phalloidin imaging, high content;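 active means inhibition above the batch mean plus 3 SD and confirmed as a hit by visual image inspection, cut at about 30% in these data, passing the limit was not always enough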
The depositor's hits bear a star.

Results for O=C(Cc1csc(Nc2nc(=S)[nH]c3ccccc23)n1)N1CCN(c2cccc(C(F)(F)F)c2)CC1 ?
E-sel TNF inh: 7.5

How did CC1(C)Cc2c(oc3ncn4ncnc4c23)CO1 do in these assays?
VCAM1 TNFa inh: inconclusive; TNFa cytotox: 97.4*

What do the screens show for `Cc1ccc(S(=O)(=O)NNC(=O)c2sccc2-n2cccc2)cc1`?
VCAM1 TNFa inh: 9.3; TNFa cytotox: -6.3; E-sel TNF inh: 61.9*; F-actin modifier: -19.1

Results for COc1ccc(/C=C/C(=O)c2cc(F)ccc2OC(=O)c2ccccc2)cc1OC ?
VCAM1 TNFa inh: 97.1*; TNFa cytotox: 75.9; F-actin modifier: -45.0

How did Cc1c(NC(=O)COC(=O)c2ccc(S(=O)(=O)N3CCOCC3)cc2)c(=O)n(-c2ccccc2)n1C do in these assays?
E-sel TNF inh: 21.7

How did CN=c1sc2ccccc2n1CC(O)COc1ccccc1 (stereo not drawn) do in these assays?
VCAM1 TNFa inh: 75.0*; TNFa cytotox: 69.6; F-actin modifier: -15.0

Results for Cn1c(=O)[nH]c(=O)c2c1nc(N1CCN(Cc3ccccc3)CC1)n2CCCc1ccccc1 ?
VCAM1 TNFa inh: -4.5; TNFa cytotox: -17.1; F-actin modifier: -58.2

How did Cc1ccc(C)c(N2CCN(C(=O)CN(C)S(=O)(=O)c3cnc[nH]3)CC2)c1 do in these assays?
VCAM1 TNFa inh: -13.1; TNFa cytotox: -14.9; F-actin modifier: -9.1

Results for C/C=C/Cn1c(N2CCCCCC2)nc2c1c(=O)[nH]c(=O)n2C ?
VCAM1 TNFa inh: -9.2; TNFa cytotox: 3.4; E-sel TNF inh: 74.1*; F-actin modifier: 13.3

Results for CCc1ccccc1NC(=O)CSc1nc2n[nH]c(C)c2c(=N)n1-c1cccc(OC)c1 ?
VCAM1 TNFa inh: 8.8; TNFa cytotox: -13.5; E-sel TNF inh: 54.0*; F-actin modifier: 3.5

Results for CCc1cccc(CC)c1N(COC)C(=O)Cn1ccccc1=N ?
VCAM1 TNFa inh: 17.1; TNFa cytotox: -46.7; E-sel TNF inh: 4.7; F-actin modifier: 78.6*

Results for CCOC(=O)c1c(NC(=O)CN2CCOCC2)sc(C(=O)NC)c1C ?
VCAM1 TNFa inh: 3.3; TNFa cytotox: -0.4; E-sel TNF inh: -3.4; F-actin modifier: -8.4

Results for CCC(C(=O)Nc1sc(C(N)=O)c(C)c1C(=O)OC)c1ccccc1 (stereo not drawn) ?
E-sel TNF inh: -26.4

How did O=C(c1ccc(Cl)cc1)N1CCCOC1 do in these assays?
VCAM1 TNFa inh: 99.9*; TNFa cytotox: 75.2; E-sel TNF inh: -15.1

What do the screens show for `CN1CCN(C(c2ccc(F)cc2)c2nnnn2Cc2cccs2)CC1` (stereo not drawn)?
E-sel TNF inh: 56.6*

Results for Cc1ccc(NC(=O)C2C(c3ccccc3)C=CC(c3ccccc3)C2C(=O)O)cc1 (stereo not drawn) ?
VCAM1 TNFa inh: 4.8; TNFa cytotox: -20.3; E-sel TNF inh: 9.7; F-actin modifier: 10.5

What do the screens show for `CCN(CC)c1ccc(-c2nn3c(-c4ccccc4OC)nnc3s2)cc1`?
VCAM1 TNFa inh: 97.3*; TNFa cytotox: 72.1; E-sel TNF inh: 23.2; F-actin modifier: -61.0

What do the screens show for `Cc1ccc(N2CC(C(=O)Nc3ccc(N(C)C)cc3)CC2=O)cc1C` (stereo not drawn)?
VCAM1 TNFa inh: -21.8; TNFa cytotox: 0.0; E-sel TNF inh: 4.7; F-actin modifier: -4.5

How did COc1ccc(-c2cc(C(=O)Nc3cnn(Cc4ccccc4C)c3)no2)cc1OC do in these assays?
VCAM1 TNFa inh: -4.3; TNFa cytotox: -20.7; E-sel TNF inh: 77.7*; F-actin modifier: 4.6

Results for O=C(NC1CCCCCC1)c1ccc(=O)n(Cc2ccccc2)n1 ?
E-sel TNF inh: 11.4

How did Cc1nc(SCc2ccc(Br)cc2)[nH]c(=O)c1C do in these assays?
VCAM1 TNFa inh: 66.8*; TNFa cytotox: 32.7; E-sel TNF inh: 15.2; F-actin modifier: -24.1

What do the screens show for `CCOC(=O)CN1N=C(/C=C/c2ccc(C(C)C)cc2)CCC1=O`?
E-sel TNF inh: 1.1

Results for Cc1ccc(S(=O)(=O)N2CCC(C(=O)Nc3nnc(C45CC6CC(CC(C6)C4)C5)s3)CC2)cc1 ?
VCAM1 TNFa inh: -6.6; TNFa cytotox: -23.2; F-actin modifier: -12.7

What do the screens show for `COc1ccc(S(=O)(=O)NC(CC(=O)NCc2ccco2)C(C)C)cc1` (stereo not drawn)?
VCAM1 TNFa inh: inconclusive; TNFa cytotox: 100.0*; F-actin modifier: inconclusive

What do the screens show for `Cc1csc(NC(=O)CSc2nnc(CCNC(=O)c3cccs3)n2C)n1`?
VCAM1 TNFa inh: 16.3; TNFa cytotox: 4.2; E-sel TNF inh: 2.9; F-actin modifier: -3.9

What do the screens show for `O=C(NCN1C(=O)C2C3C=CC(C3)C2C1=O)Nc1nncs1` (stereo not drawn)?
VCAM1 TNFa inh: 11.0; TNFa cytotox: 57.8; E-sel TNF inh: 99.9*; F-actin modifier: 0.3

Results for COC(=O)CN(c1ccc2c(c1)OCCO2)S(=O)(=O)c1ccccc1 ?
VCAM1 TNFa inh: 10.2; TNFa cytotox: 7.0; E-sel TNF inh: 10.5; F-actin modifier: -8.2

What do the screens show for `O=C1CC(c2ccccc2)Cc2nc3ncnn3cc21` (stereo not drawn)?
VCAM1 TNFa inh: 59.8*; TNFa cytotox: 41.0; E-sel TNF inh: 11.9; F-actin modifier: 29.2

Results for O=C(CCC1CCCC1)N1CCC(N2CCCCCC2)CC1 ?
E-sel TNF inh: 4.6

Results for CCNC(=O)CCS(=O)(=O)c1ccc2ccccc2c1 ?
VCAM1 TNFa inh: 5.3; TNFa cytotox: -21.7; E-sel TNF inh: -3.1; F-actin modifier: 11.6

What do the screens show for `CCCc1cc(=O)[nH]c(SCC(=O)NC(=O)OCC)n1`?
VCAM1 TNFa inh: 10.7; TNFa cytotox: 5.3; E-sel TNF inh: 25.2; F-actin modifier: -2.0

How did CCOC(=O)c1cnn(-c2nc(CC)nc3sc4c(c23)CCC4)c1N do in these assays?
VCAM1 TNFa inh: 91.9*; TNFa cytotox: 76.5; F-actin modifier: -11.2

How did Cc1ccc(CNCC(O)(c2ccccc2)c2ccc(Cl)cc2)cc1 (stereo not drawn) do in these assays?
E-sel TNF inh: 67.3*

What do the screens show for `COc1cccc(=O)c2c(C)oc(C)c12`?
VCAM1 TNFa inh: 10.6; TNFa cytotox: -0.4; E-sel TNF inh: 6.6; F-actin modifier: -2.9

How did CNC(=O)c1sc(-c2cccs2)nc1C do in these assays?
E-sel TNF inh: 6.2

How did O=C(NNC(=O)c1ccccc1-n1cccc1)c1ccc(Cl)cc1 do in these assays?
VCAM1 TNFa inh: -19.3; TNFa cytotox: 9.3; E-sel TNF inh: 54.2*

How did Cc1cnc(NC(=O)c2ccco2)s1 do in these assays?
VCAM1 TNFa inh: 6.2; TNFa cytotox: 89.1*; F-actin modifier: -14.8

Results for Cc1cc(C)nc(N/N=C/c2cc3c(cc2[N+](=O)[O-])OCO3)n1 ?
E-sel TNF inh: 2.2
